This is an account of results in PubChem BioAssay (NCI).

What all share (assay): NCI-60 one-dose screen, 48 h (100 = growth as untreated, 0 = no growth, -100 = all killed)
Common to all, as to details: 10 µM unless noted

For test [1], the system named is HCT-15 colon.
Test [2] deals with HT29 colon.
Test [3] deals with SNB-75 CNS.
The test system of test [4] is SNB-19 CNS.
For test [5], the system named is U251 CNS.
For test [6], the system named is SK-MEL-5 melanoma.
For test [7], the system named is UACC-62 melanoma.
Test [8] deals with LOX IMVI melanoma.
The test system of test [9] is SK-MEL-28 melanoma.
Test [10] deals with PC-3 prostate.

This is part of a sample that, as a whole, favours compounds with a hit. Of some 83,000 tested, about 20% had one in any assay.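 Negative percent growth values reflect cell death: -40 means 40% of the cells present at the start died, and -100 means all died.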 Unmarked numbers belong to inactive results. The source made the active and inactive calls. Rule for the calls: active = growth percent below 10; inactive = the rest.

As for `COc1ccc(-c2cc(-c3ccc(Nc4nc(Nc5ccccc5)nc(Nc5ccc(Cl)cc5)n4)cc3)nc(N)n2)cc1`, the growth is 76.6% in test [1]; 52% in test [2]; 55.6% in test [3]; 68.7% in test [4]; 24.7% in [5]; 60.7% in test [6]. Besides, the growth in test [7] was 58.8%; in test [8], 55%; in test [9], 84.8%.

For the compound `CN(C)S(=O)(=O)n1cnc([C@@H]2[C@@H]3C(=O)OC[C@@H]3C[C@]23N=CN(Cc2ccccc2)C3=O)c1`, the growth was 89.7% in test [2]; 67.5% in test [3]; 98.2% in test [4]; 107% in test [5]; 102% in test [6]; 106% in test [7]. In addition, the growth was 101% in [8] and 108% in [9].

For `CCOc1ccc(S(=O)(=O)c2ccc(C)cc2)c2c1no[n+]2[O-]`, the growth is 52.8% in [2]; 54.7% in test [3]; 87.9% in test [4]; 80.1% in test [5]; 82.1% in test [10]; 72.5% in test [6]. Also, the growth in [7] was 78.5%; in test [8] it was 87.1%; in test [9], 104%.

`C=C(C)[C@@H]1CC[C@@]2(C(=O)O)CC[C@]3(C)C(CCC4[C@@]5(C)CCC(OS(=O)(=O)c6ccccc6)C(C)(C)C5CC[C@]43C)C12` (stereo partly drawn): the growth in test [2] is 58.4%; in test [3], 86.1%; in test [4], 83.6%; in test [5], 41.5%; in [10], 44.4%; in test [6], 35.6%. The values for the growth in test [7], in test [8] and in test [9] were 47.5%, 53.8% and 86%, respectively.

As to `NC(=O)c1c(NC(=O)c2ccc(C(F)(F)F)cc2Cl)sc2c1CCC(=O)C2`, the growth in [2] is 1.16% (active); in test [3], -81.9% (active); in test [4] it was 14%; in test [5] it was -5.53% (active); in test [10] it was -68.8% (active); in test [6], -91.9% (active). Also, the growth in [7] is -74.7% (active); in test [8], -15.5% (active); in test [9] it was -67.2% (active).

As for `Cc1cc(-c2noc(C(F)(F)F)n2)ccc1N1CCN(c2cc(C(=O)N(C)C)no2)CC1`, the growth in [2] was 78.3%; in test [3], 73%; in [4], 64.1%; in test [5], 71.9%; in [10], 56.8%; in test [6], 2.91% (active). For the same compound, the growth was 62.1% in test [7], 62.4% in test [8] and 84.8% in test [9].

On to `CN(CCCCCCCCNc1ccnc2ccccc12)Cc1ccc(-c2ccc(-c3ccc(C#N)cc3)s2)cc1`, for which the growth in [2] is -55.1% (active); in [3], 42.5%; in test [4], -14.6% (active); in [5], -73.7% (active); in test [10], -63.7% (active); in [6], -100% (active). Moreover, the values for the growth in test [7], in test [8] and in test [9] were -37.4% (active), -96.2% (active) and -84.1% (active), respectively.

As to `CCCCNC(=O)NS(=O)(=O)c1ccc(N2N=C(c3ccc(C)cc3C)CC2c2ccc(N(C)C)cc2)cc1` (stereo not drawn), the growth in [2] is 62%; in [3], 75.4%; in [4], 75.6%; in [5], 37%; in [10] it was 38%; in test [6], 47%. In addition, the growth is 54.8% in test [7], 52.2% in test [8] and 45.5% in test [9].

On to `CCCNCC(=O)Nc1ccc(C(=O)OC(C)(C)CC)cc1`, for which the growth in test [2] was 79.4%; in test [3], 104%; in test [4], 99.7%; in [5], 100%; in test [10], 75.8%; in test [6] it was 98.2%. The growth is 96.3% in test [7], 100% in test [8] and 112% in test [9].

On to `COc1cc2c(O)n(CCCn3ccnc3)c3c4cnc5cccc(c(=O)c3c2cc1OC)c54`, for which the growth in [2] is 33.8%; in [3], 52%; in test [4], 33.8%; in test [5] it was 14%; in test [10], 28.2%; in test [6] it was 24.9%. Further, the growth is 15% in [7], 3.76% (active) in test [8] and 79.6% in [9].

On to `O=C(CC12CC3CC(CC(C3)C1)C2)NCCOCCOCCNC(=O)c1cc2c(o1)C(=O)c1ccccc1C2=O`, for which the growth was 3.08% (active) in [2]; -99% (active) in test [3]; -16.3% (active) in test [4]; -87.8% (active) in [5]; 4.8% (active) in [10]; -97.5% (active) in test [6]. Moreover, the figures for the growth in test [7], in [8] and in test [9] were -94.9% (active), -95.1% (active) and -73.5% (active), respectively.
